Results filed as inconclusive are left out. Active and inactive are the calls of the source. Calls follow the shape of the full dose curve.
assay: VSV-G qHTS counterscreen for inhibitors of MERS-S pseudo-typed particle cell entry; conditions: VSV-G pseudotyped particle cell entry, luciferase counterscreen; series mostly up to 57.1 µM

| SMILES | Potency |
| --- | --- |
| CCN(CC)Cc1cc(Nc2ccnc3cc(Cl)ccc23)ccc1O | 24.1 µM (active) |
| CN(C)CC/C=C1\c2ccccc2Sc2ccc(Cl)cc21 | 8.57 µM (active) |
| COc1cccc2c1C(=O)c1c(O)c3c(c(O)c1C2=O)C[C@@](O)(C(=O)CO)C[C@@H]3O[C@H]1C[C@H](N)[C@@H](O)[C@H](C)O1 | 2.41 µM (active) |
| CC(C)(C)c1ccc(C(=O)CCCN2CCC(OC(c3ccccc3)c3ccccc3)CC2)cc1 | 8.57 µM (active) |
| Cc1cc(-n2c(=O)[nH]c(=O)n(C)c2=O)ccc1Oc1ccc(S(=O)(=O)C(F)(F)F)cc1 | 9.61 µM (active) |
| NCCNc1ccc(NCCN)c2c1C(=O)c1ccncc1C2=O | 21.5 µM (active) |
| C[n+]1c2cc(N)ccc2cc2ccc(N)cc21 (tested in a mixture with another compound) | 1.71 µM (active) |
| Cc1cn([C@H]2C[C@H](N=[N+]=[N-])[C@@H](CO)O2)c(=O)[nH]c1=O | 0.304 µM (active) |
| CC(=O)N1CCN(c2ccc(OC[C@H]3CO[C@](Cn4ccnc4)(c4ccc(Cl)cc4Cl)O3)cc2)CC1 | 7.64 µM (active) |
| CNC(=O)c1cc(Oc2ccc(NC(=O)Nc3ccc(Cl)c(C(F)(F)F)c3)c(F)c2)ccn1 | 15.2 µM (active) |
| CCCN1C[C@H](C)[C@@H](O)[C@](C)(O)[C@@H](CC)OC(=O)[C@H](C)[C@@H](O[C@H]2C[C@@](C)(OC)[C@@H](O)[C@H](C)O2)C(C)[C@@H](O[C@@H]2O[C@H](C)C[C@H](N(C)C)[C@H]2O)[C@](C)(O)C[C@H]1C (some centres not stated) | inactive |
| Cc1nnc(C(=O)NC(C)(C)c2nc(C(=O)NCc3ccc(F)cc3)c(O)c(=O)n2C)o1 | 0.0038 µM (active) |
| COc1cc2nccc(Oc3ccc(NC(=O)NC4CC4)c(Cl)c3)c2cc1C(N)=O | 17.1 µM (active) |
| COc1cccc2c1C(=O)c1c(O)c3c(c(O)c1C2=O)C[C@@](O)(C(C)=O)C[C@@H]3O[C@H]1C[C@H](N)[C@H](O)[C@H](C)O1 | 1.92 µM (active) |
| C=CC1(C)CC(=O)C2(O)C(C)(O1)C(OC(C)=O)C(OC(=O)CCN(C)C)C1C(C)(C)CCC(O)C12C (configuration not stated) | inactive |
| CCn1cc(C(=O)O)c(=O)c2cc(F)c(N3CCNC(C)C3)c(F)c21 (configuration not stated) | inactive |

| SMILES | Potency |
| --- | --- |
| CC(C)OC(=O)[C@H](C)N[P@](=O)(CO[C@H](C)Cn1cnc2c(N)ncnc21)Oc1ccccc1 | 0.0271 µM (active) |
| Cc1nn(C)c2c1C(c1ccccc1F)=NCC(=O)N2C | 6.07 µM (active) |
| CO[C@@]12[C@H](COC(N)=O)C3=C(C(=O)C(C)=C(N)C3=O)N1C[C@@H]1N[C@@H]12 | 0.857 µM (active) |
| O=C(Nc1ccc(Cl)cc1)Nc1ccc(Cl)c(C(F)(F)F)c1 | 10.8 µM (active) |
| Oc1c(Cl)cc(Cl)c(Cl)c1Cc1c(O)c(Cl)cc(Cl)c1Cl | 1.08 µM (active) |
| CC(C)C[C@H](NC(=O)[C@H](CCc1ccccc1)NC(=O)CN1CCOCC1)C(=O)N[C@@H](Cc1ccccc1)C(=O)N[C@@H](CC(C)C)C(=O)[C@@]1(C)CO1 | 0.192 µM (active) |
| COC(=O)C[C@](O)(CCCC(C)(C)O)C(=O)O[C@@H]1C(OC)=C[C@]23CCCN2CCc2cc4c(cc2[C@H]13)OCO4 | 0.482 µM (active) |
| COc1cccc2c1C(=O)c1c(O)c3c(c(O)c1C2=O)C[C@@](O)(C(=O)CO)C[C@@H]3O[C@H]1C[C@H](N)[C@H](OC2CCCCO2)[C@H](C)O1 (some centres not stated) | inactive |
| CCc1c2c(nc3ccc(OC(=O)N4CCC(N5CCCCC5)CC4)cc13)-c1cc3c(c(=O)n1C2)COC(=O)[C@]3(O)CC | 10.8 µM (active) |
| CN(C)[C@@H](CCOc1cccc2ccccc12)c1ccccc1 | 21.5 µM (active) |
| Cc1ccc(NC(=O)c2ccc(CN3CCN(C)CC3)cc2)cc1Nc1nccc(-c2cccnc2)n1 | 17.1 µM (active) |
| CC(=O)OCC1=C(C(=O)O)N2C(=O)[C@@H](NC(=O)Cc3cccs3)[C@H]2SC1 | inactive |
| N=C(N)c1ccc(OCCCCCOc2ccc(C(=N)N)cc2)cc1 | 10.8 µM (active) |
| CN1CCCCC1CCN1c2ccccc2Sc2ccc(S(C)=O)cc21 (configuration not stated) | 27.1 µM (active) |
| CC[C@@]1(O)C(=O)OCc2c1cc1n(c2=O)Cc2cc3c(CN(C)C)c(O)ccc3nc2-1 | 0.0857 µM (active) |
| C[C@H]1[C@H](OC(=O)CCC(=O)O)O[C@@H]2O[C@@]3(C)CC[C@H]4[C@H](C)CC[C@@H]1[C@@]24OO3 | 0.681 µM (active) |
